Compound activity from PubChem.
CHOP inh: blocks CHOP induction under ER stress | inhibition, % at 10 µM | CHO-K1 CHOP-promoter luciferase, tunicamycin-induced, 15-18 h | actives 3.8% (n = 220,000) | AID 2732;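 active = compounds that reduced the stress-induced luciferase reporter signal by more than about 70% of percent inhibition, limit read from the data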;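 also: 0% = tunicamycin plus vehicle and 100% = wells without tunicamycin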
MITF TRPM1 inh: reduces MITF-dependent TRPM1 promoter luciferase signal. SK-MEL-5 TRPM1 promoter luciferase, 24 h. inhibition, % at 12.5 µM. actives 0.83% (n = 330,000). AID 488899;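 active = mean inhibition across replicates of 60% or more, whatever share of single replicates reaches that level; inconclusive = some that reach 60%, reason not given; inactive = mean inhibition across replicates below 60%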
Peg3 prom inh: Peg3 promoter activity inhibition; HeLa PEG-Prom luciferase reporter, luminescence, overnight; inhibition, % at 20 µM; actives 1.7% (n = 360,000); AID 588405;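 active = inhibition of at least 50% at 20 µM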
KKLEB cytotox: reduces viability of KKLEB cystic fibrosis airway cells; KKLEB CF airway cells viability, ATPlite luminescence, overnight; hits give low values; cells stimulated with P. aeruginosa culture filtrate; actives 0.36% (n = 360,000); activity change (cytotoxicity), % at 5 µM; AID 602141;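 active = corrected activity change at or below -50% at 5 µM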
HIF-2a inh: HIF-2a inhibition | inhibition, % at 18.8 µM | 786-0 RCC cells HIF-2a reporter, luciferase luminescence, overnight | actives 0.72% (n = 360,000);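 active = inhibition of the luminescence signal of 40% or more relative to plate controls, in a single-dose primary screen at 18.75 µM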
CF NFkB block: blocks PAF-induced NF-kB reporter in cystic fibrosis cells; KKLEB NF-kB-GFP reporter, GFP fluorescence overnight; inhibition, % at 5 µM; actives 0.86% (n = 360,000);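 active = at least 50% inhibition at 5 µM, scaled per plate between neutral and stimulator controls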;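 also: PAF is a Pseudomonas aeruginosa culture filtrate used as stimulus; plate controls were PAF-stimulated DMSO wells for no effect and unstimulated DMSO wells for full effect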
The depositor's hits bear a star. Rows were chosen to be rich in hits. Some 4.3% of all compounds tested hit in one or more screens of this group.

For COCC(C)N1C(=O)Cc2c1nc(N)c1c(N)nc(N3CCN(c4ccccc4F)CC3)c(C#N)c21 (stereo unspecified) the results were CHOP inh 47, MITF TRPM1 inh 28, Peg3 prom inh 55*, KKLEB cytotox -15, HIF-2a inh 21 and CF NFkB block 6.
`CC(C)NC(=S)N/N=C/c1cc(Br)ccc1O` gave CHOP inh 77*, MITF TRPM1 inh 6, Peg3 prom inh -80, KKLEB cytotox -4, HIF-2a inh -20 and CF NFkB block -7.
C[C@]12CC[C@H](O)CC1=CCC1C2CC[C@@]2(C)C1CC[C@@H]2NC(=O)[C@@H](N)Cc1cnc[nH]1 (stereo partly specified) was read as MITF TRPM1 inh -10, Peg3 prom inh 5, KKLEB cytotox -8, HIF-2a inh 3 and CF NFkB block -3.
O=[N+]([O-])c1cc(-c2n[nH]c(-c3ccccc3)n2)cc([N+](=O)[O-])c1 was read as CHOP inh 94*, MITF TRPM1 inh 12, Peg3 prom inh 0, KKLEB cytotox 9, HIF-2a inh -34 and CF NFkB block -9.
For COc1ccc(C(=O)N2CCN(c3ncnc4c(-c5ccccc5)nsc34)CC2)cc1 the results were CHOP inh 41, MITF TRPM1 inh 8, Peg3 prom inh -18, KKLEB cytotox 8, HIF-2a inh -8 and CF NFkB block -7.
O=C(OCC(=O)N1CCC(Cc2ccccc2)CC1)c1cncc(Br)c1 was read as MITF TRPM1 inh 4, Peg3 prom inh 14, KKLEB cytotox -10, HIF-2a inh 6 and CF NFkB block 20.
For Cn1c(=O)[nH]c(=O)c2c1nc(N1CCCCCC1)n2CCCSc1nc2ccccc2o1 the results were CHOP inh 95*, MITF TRPM1 inh -6, Peg3 prom inh 18, KKLEB cytotox -14, HIF-2a inh 15 and CF NFkB block -10.
`N#CC(=C1C=CC(=NO)C(Cl)=C1)c1ccc(Cl)cc1` gave MITF TRPM1 inh -7, Peg3 prom inh 15, KKLEB cytotox -2, HIF-2a inh -27 and CF NFkB block 53*.
For CCOc1ccccc1C(=O)N1CCN(c2cccc(Cl)c2)CC1 the results were MITF TRPM1 inh 48, Peg3 prom inh 10, KKLEB cytotox -30, HIF-2a inh 4 and CF NFkB block 41.
COc1ccc(-n2nc(C(=O)c3cccs3)cc(-c3nc4ccccc4[nH]3)c2=N)cc1 was read as CHOP inh 69, MITF TRPM1 inh 59, Peg3 prom inh 87*, KKLEB cytotox -13, HIF-2a inh 16 and CF NFkB block -59.
Screening O=C(Nc1ccccc1N1CCCC1)c1ccc([N+](=O)[O-])o1 returned MITF TRPM1 inh 54, Peg3 prom inh 31, KKLEB cytotox -16, HIF-2a inh 18 and CF NFkB block 46.
CCN(CC)Cc1cc2[nH]c3c4ccc(Cl)cc4ncc3c2cc1OC was read as CHOP inh -68, MITF TRPM1 inh 10, Peg3 prom inh -6, KKLEB cytotox 3, HIF-2a inh 16 and CF NFkB block -19.
Screening COc1ccc(C(CNC(=O)c2oc3ccc(Br)cc3c2C)N2CCCCC2)cc1 (stereo unspecified) returned CHOP inh 78*, MITF TRPM1 inh -13, Peg3 prom inh 18, KKLEB cytotox -27, HIF-2a inh 8 and CF NFkB block 26.
For Cc1ccc(NC(=O)c2ncn(CCCN3CCN(Cc4cccc5ccccc45)CC3)n2)cc1C the results were MITF TRPM1 inh 26, Peg3 prom inh 97*, KKLEB cytotox -14, HIF-2a inh -24 and CF NFkB block 7.
`O=C(Nc1ccccn1)c1ccc2nc(-c3ccccc3)c(-c3ccccc3)nc2c1` gave CHOP inh -30.
`COc1cccc(CNc2ncc(Br)cc2Br)c1O` gave CHOP inh 81*, MITF TRPM1 inh -79, Peg3 prom inh -284, KKLEB cytotox 4, HIF-2a inh -133 and CF NFkB block -9.
COC(=O)Oc1c(Br)c(=O)oc2ccccc12 was read as CHOP inh 85*, MITF TRPM1 inh 11, Peg3 prom inh 10, KKLEB cytotox 8, HIF-2a inh 20 and CF NFkB block 4.
For N#CC1=C(N)Nc2nc3ccccc3n2C1c1ccc(Cl)cc1 (stereo unspecified) the results were CHOP inh 90*, MITF TRPM1 inh -2, Peg3 prom inh -61, KKLEB cytotox -24, HIF-2a inh -167 and CF NFkB block -16.
Screening C=CCNC(=O)c1oc2ccc(S(=O)(=O)N3CCC4(CC3)OCCO4)cc2c1C returned MITF TRPM1 inh -1, Peg3 prom inh 12, KKLEB cytotox -8, HIF-2a inh 5 and CF NFkB block -19.
